Inconclusive results are not listed. The source made the active and inactive calls. Unless noted, calls follow the shape of the dose curve; as a rule, active = well fitted curve in the direction sought with a large enough effect; inconclusive = small, poorly fitted or top-dose-only effect, or another doubt; inactive = no such curve, though single readings can be large; an effect the other way counts as inactive or inconclusive.
Assays:
[1] = qHTS for Inhibitors of Plasmodium falciparum (DD2) proliferation (AID 504314);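 also: parasite DNA measured by SYBR Green fluorescence after red cell lysis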; details: P. falciparum Dd2 in erythrocytes, SYBR Green growth, 72 h; series mostly up to 6.11 µM
Outline: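 Erythrocytes infected with P. falciparum (0.3% parasitemia, 2.5% hematocrit final) were incubated with compounds for 72 h at 37C, 5% CO2. Parasite DNA was detected by SYBR Green I fluorescence after saponin/Triton lysis, normalized to artemisinin (0.29 uM) and DMSO controls.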

[2] = qHTS for Inhibitors of Plasmodium falciparum (GB4) proliferation (AID 504315); also: nearly all actives have a fitted effect of over 50% in size; details: P. falciparum GB4 in erythrocytes, SYBR Green DNA, 72 h; series mostly up to 6.7 µM
Outline: (§1)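 Erythrocytes infected with P. falciparum line (0.3% parasitemia, 2.5% hematocrit final) incubated with compounds 72 h at 37 °C, 5% CO2; SYBR Green lysis buffer added, fluorescence read next day. Normalized to 0.29 uM artemisinin and DMSO.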

[3] = qHTS for Inhibitors of Plasmodium falciparum (7G8) proliferation (AID 504316); also: nearly all actives have a fitted effect of over 65% in size; details: P. falciparum 7G8 in erythrocytes, SYBR Green DNA, 72 h; series mostly up to 6.7 µM
Outline: as §1

[4] = qHTS for Inhibitors of Plasmodium falciparum (HB3) proliferation (AID 504318); also: nearly all actives have a fitted effect of over 60% in size; details: P. falciparum HB3 in erythrocytes, SYBR Green DNA, 72 h; series mostly up to 7.21 µM
Outline: as §1

[5] = qHTS for Inhibitors of Plasmodium falciparum (CP250) proliferation (AID 504320); details: P. falciparum CP250 in erythrocytes, SYBR Green DNA, 72 h; series mostly up to 6.7 µM
Outline: as §1

[6] = target: Atrial natriuretic peptide receptor 1 (Homo sapiens) (UniProt P16066); test: Natriuretic polypeptide receptor (hNpr1) antagonism - Pilot CMLD screen (AID 1347052; calls by dose curve;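 also: HEK293 cells with hNpr1 stimulated by hNppA peptide at 0.1 nM; cGMP level read as GloSensor luciferase luminescence after agonist stimulation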); details: HEK293 hNpr1 GloSensor cGMP luminescence, ANP-stimulated; series mostly up to 9.22 µM

Measured: Potency

Chain of Atrial natriuretic peptide receptor 1 (Homo sapiens) (P16066 whole entry, looked up): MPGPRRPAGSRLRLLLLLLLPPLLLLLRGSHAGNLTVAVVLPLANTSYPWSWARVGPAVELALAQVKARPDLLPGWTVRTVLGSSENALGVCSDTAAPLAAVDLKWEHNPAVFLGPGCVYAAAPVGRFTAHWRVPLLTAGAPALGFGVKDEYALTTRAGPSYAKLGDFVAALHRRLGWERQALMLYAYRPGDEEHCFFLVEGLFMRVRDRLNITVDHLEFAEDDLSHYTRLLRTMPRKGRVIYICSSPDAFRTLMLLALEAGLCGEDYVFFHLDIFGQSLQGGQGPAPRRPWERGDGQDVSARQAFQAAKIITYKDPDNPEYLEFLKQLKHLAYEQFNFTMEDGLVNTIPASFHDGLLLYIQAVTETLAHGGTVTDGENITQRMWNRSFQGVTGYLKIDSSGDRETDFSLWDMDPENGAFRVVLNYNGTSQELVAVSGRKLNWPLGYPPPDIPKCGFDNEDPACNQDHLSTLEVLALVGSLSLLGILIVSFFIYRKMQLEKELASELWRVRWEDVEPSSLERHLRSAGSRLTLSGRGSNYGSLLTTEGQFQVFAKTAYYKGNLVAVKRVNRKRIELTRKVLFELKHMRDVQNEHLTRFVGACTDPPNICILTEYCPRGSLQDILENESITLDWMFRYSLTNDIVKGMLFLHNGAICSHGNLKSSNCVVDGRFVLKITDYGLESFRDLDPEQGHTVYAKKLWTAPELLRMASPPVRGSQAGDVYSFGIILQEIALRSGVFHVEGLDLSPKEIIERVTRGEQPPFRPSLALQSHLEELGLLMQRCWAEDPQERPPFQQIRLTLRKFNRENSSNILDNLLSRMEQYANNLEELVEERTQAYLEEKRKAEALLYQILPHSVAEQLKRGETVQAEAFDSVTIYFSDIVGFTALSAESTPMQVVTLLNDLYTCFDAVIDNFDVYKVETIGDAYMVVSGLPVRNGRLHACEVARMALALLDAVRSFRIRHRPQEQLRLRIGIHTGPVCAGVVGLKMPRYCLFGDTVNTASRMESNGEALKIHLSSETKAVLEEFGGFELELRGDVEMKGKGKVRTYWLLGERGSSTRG

CCN1C(=O)NC(c2cccc(C(F)(F)F)c2)C(C(=O)OC)=C1C (stereo unspecified)
inactive: all assays above

CCN1C(=S)NC(c2ccccc2)C(C(=O)OC)=C1C (stereo unspecified)
inactive: all assays above

CCOC(=O)NN=C1C[C@@H](O)[C@@H](O)[C@@H]2[C@H]3C(=O)N([C@@H](C)c4ccccc4)C(=O)[C@@H]3CC[C@H]12
inactive: all assays above

COC(=O)C1=C(C)N(Cc2ccccc2)C(=S)NC1c1ccc(Br)cc1 (stereo unspecified)
inactive: all assays above

CC=CCCN1C=C(C(=O)OCC)C(c2ccccc2)NC1=O (stereo unspecified)
inactive: all assays above

COC(=O)N[C@@H](c1ccco1)[C@]1(C(=O)OC)CCCC1=O
inactive: all assays above

C=C(C#CCCO)CCN1C=C(C(=O)OCC)C(c2ccccc2)NC1=O (stereo unspecified)
inactive: all assays above

CC=COC(=O)N[C@@H](c1cccc(C)c1)[C@]1(C(=O)OCC)CCCC1=O
inactive: all assays above

O=C1OC2(CCCCC2)CC2=C1[C@H]1O[C@](c3ccsc3)(Cc3c1ccc1ccccc31)O2
inactive: all assays above

C=CCC12OC3(OC)CC1[C@H](C)[C@@H](c1ccccc1)C2[C@@]3(C)O (stereo partly specified)
inactive: all assays above

CC1(C)O[C@@H](C(O)(c2cc(C(F)(F)F)cc(C(F)(F)F)c2)c2cc(C(F)(F)F)cc(C(F)(F)F)c2)[C@H](C(O)(c2cc(C(F)(F)F)cc(C(F)(F)F)c2)c2cc(C(F)(F)F)cc(C(F)(F)F)c2)O1
inactive: all assays above

COCCN1C=C2C(=O)C(C)(OC(=O)c3cccs3)C(=O)C=C2C=C1CCCC(=O)OC (stereo unspecified)
inactive: all assays above

COC(=O)N[C@@H](CCc1ccccc1)[C@]1(C(=O)OC)CCCC1=O
inactive: all assays above

CCN1C(=NCc2ccc3c(c2)OCO3)N[C@@H](c2ccccc2)[C@H](C(=O)OC)[C@H]1C
inactive: all assays above

COCCN1C(=O)C2=C(C1=O)C1N(C)c3ccccc3[C@@]13C[C@@H](CO)N=C3N2 (stereo partly specified)
inactive: all assays above

C=COCCN1C=C(C(=O)OCC)C(c2ccccc2)NC1=O (stereo unspecified)
inactive: all assays above
